# Rows were chosen to be rich in hits. Some 19% of all compounds tested hit in one or more screens of this group.
# Shiga inhibitor – inhibitors of Shiga toxin in Vero cells. Vero cells, Shiga toxin protein synthesis inhibition reporter. inhibition, % at 38.7 µM. 290,000 tested, 9.2% active; in the data active = inhibition mostly above about 28%, no sharp cut-off; inactive = mostly below about 43%
# Pf growth 48h – P. falciparum growth inhibition at 48 hours (one generation); P. falciparum luciferase growth in erythrocytes, 48 h; Potency, µM (titrated, usually from 28.7 µM), actives largely listed as inhibitors; 310,000 tested, 5.9% active; AID 504832
#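 Cell-based growth assay: transgenic P. falciparum expressing firefly luciferase, cultured in red cells within RPMI 1640 containing 0.5% w/v Albumax, 24 mM bicarbonate and gentamycin. A drop in luciferase activity indicates inhibition.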
# Pf growth 96h – P. falciparum growth inhibition at 96 hour, primary screen for plastid delayed-death inhibitors | 320,000 tested, 6.9% active | Potency, µM (highest dose often 28.7 µM), usual class: inhibitors | P. falciparum luciferase reporter growth, 96 h
#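 Plates of compound plus infected erythrocytes (2% hematocrit, 0.05% parasitemia final) incubate 96 hours, 37 C, 5% CO2. Detection reagent added; reduced luminescence from the parasites' luciferase reporter flags inhibition.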
# MARV entry inh – inhibitors of Marburg virus binding or cell entry | Potency, µM (highest dose often 37.8 µM), usual class: inhibitors | 300,000 tested, 1.8% active | AID 540276 | Marburg virus pseudotyped entry inhibition, cell reporter; calls by dose curve; tested in HEK293 cells
# Lassa entry inh – blocks Lassa virus binding to or entry into cells; Lassa virus pseudotype entry inhibition, cell reporter; Potency, µM (series often up to 37.9 µM), most hits filed as inhibitors; 300,000 tested, 1.2% active; calls by dose curve; tested in HEK293 cells; note: nearly all actives have a fitted effect of over 50% in size
# CHX counter – counter-screen for Shiga toxin inhibitors: cycloheximide protein synthesis inhibition; cell reporter, cycloheximide protein synthesis inhibition counterscreen; max response, %; 300,000 tested, 12% active; AID 2314; in the data active = max response mostly above about 13%, no sharp cut-off; inactive = mostly below about 14%; note: read at 38.3 µM for the half of the compounds with a filed dose
# Hits are given with their value; . = inactive; ? = inconclusive; / = not tested or not shown; [ ] = dose if it differs, or a comment. Unless noted, calls come from the whole dose curve; as a rule, active = well fitted inhibition curve with a large enough effect; inconclusive = small, poorly fitted or top-dose-only effect, or another doubt; inactive = no such curve, though single readings can be large or run the other way.
SMILES,Shiga inhibitor,Pf growth 48h,Pf growth 96h,MARV entry inh,Lassa entry inh,CHX counter
Cn1cnnc1SCCOc1ccc(Cl)cc1,.,.,.,.,?,15
Cc1cc(C)cc(NC(=O)c2ccccc2CC[N+](=O)[O-])c1,.,?,.,.,.,.
c1ccc(Cn2cc(CSc3ccccc3)nn2)cc1,67.2,.,.,/,/,38.2
COc1cccc(Cn2c(C3CC3)nc3ccc(NC(=O)c4ccco4)cc3c2=O)c1,.,3.7µM,/,/,/,.
CCOc1ccccc1CN1CCC(n2nccc2NC(=O)C2CCCC2)CC1,.,12µM,.,?,?,.
COCCN(C(=O)Cn1nnc2ccccc21)C(C(=O)NC1CCCC1)c1cccc(OC)c1OC (stereo not given),.,?,.,.,.,.
O=C(O)COc1ccc(NC(=O)c2ccc3c(c2)C(=O)N(C2CCCCC2)C3=O)cc1,.,?,.,.,.,.
CC(C)(C)c1ccc(OCCNCc2ccccc2)cc1,/,.,.,?,.,.
COc1ccc(Br)cc1CNC(=O)C1CCN(S(=O)(=O)N2CCC(C)CC2)CC1,.,?,12µM,.,.,.
CC1(C)CC(CCNC(=O)c2ccco2)CC(C)(C)N1,.,.,/,.,.,.
CC(C)[C@H](NC(=O)c1ccc(Cl)c([N+](=O)[O-])c1)C(=O)O,.,.,.,/,/,.
C=CCn1c2ccccc2c2nnc(SCCCn3c(=O)[nH]c4ccccc43)nc21,.,13µM,.,?,?,.
Cc1ccc(-c2cc(C(=O)N3CCc4ccccc4C3)[nH]n2)cc1C,.,.,.,/,/,.
O=C(CN1CCCCC1)N1N=C(c2cccs2)CC1c1cccs1 (stereo not given),.,.,?,/,/,.
CCS(=O)(=O)c1nc(S(=O)(=O)c2ccc(Cl)cc2)c(NCCCN2CCOCC2)s1,.,.,12µM,/,/,.
C=CCOc1ccccc1/C=N/NC(=O)c1ccc(Cl)cc1Cl,.,.,.,?,.,.
COc1ccccc1-c1sc2ccccc2c1-c1ccc2c(c1)OCO2,.,4.65µM,5.22µM,/,/,.
Cn1cccc1C(=O)OCC(=O)Nc1cccc(S(=O)(=O)N2CCOCC2)c1,.,.,?,/,/,.
COC(=O)c1c(NC(=O)c2c(-c3ccccc3Cl)noc2C)sc2c1CCC2,.,/,2.1µM,?,.,.
O=Cc1cn(CCOc2ccccc2F)c2ccccc12,49.3,.,?,/,/,25.4
COc1ccccc1C1C(C(=O)c2ccco2)=C(O)C(=O)N1c1cc(C)on1 (stereo not given),.,.,.,?,.,.
Cc1ccc(CNCC(O)c2ccccc2)s1 (stereo not given),.,11.7µM,.,?,.,13.5
COc1ccc(O)c(-c2cc(-c3ccccc3[N+](=O)[O-])[nH]n2)c1,.,.,.,.,.,24.8
CN(C)S(=O)(=O)c1ccc(C(=O)NCc2nnc(SCC(=O)Nc3ccc(F)cc3)n2-c2ccc(F)cc2)cc1,.,?,?,.,?,.
CCOC(=O)c1oc2ccccc2c1CN1CCCCC1,.,.,?,/,/,.
SMILES,Shiga inhibitor,Pf growth 48h,Pf growth 96h,MARV entry inh,Lassa entry inh,CHX counter
CCn1c(COc2ccccc2C)nc2ccccc21,39,.,?,.,.,33
CC1(C)CC(NC(=O)c2cccc(S(=O)(=O)N(Cc3ccccc3)c3ccccc3)c2)CC(C)(C)N1,/,10µM,13µM,?,.,/
CC(C)(C)NC(=O)CSc1nsc(SCC(=O)NC(C)(C)C)c1C#N,.,.,.,.,?,.
CN(C)c1ccc(C(=O)c2ccc(N(C)C)cc2)cc1,.,/,.,.,?,17.4
Cc1ccc(-c2cc3ccccc3nc2N2CCCC2)cc1,.,?,.,?,.,.
CC(C)c1cc(C(=O)Nc2cc(Cl)ccc2O)no1,143,?,?,?,?,68
COc1ccc(-c2csc3ncnc(Cl)c23)cc1,.,1.3µM,.,.,.,.
COc1cccc(N2CCN(c3ncnc4c3[nH]c3ccccc34)CC2C)c1 (stereo not given),.,8.28µM,?,/,/,.
CCN(CC)CCOc1cc2c(nn1)Oc1ccccc1N2C,.,.,3.3µM,?,.,.
COC1=CC(=O)C(OC)=C(OC)C1=O,/,/,/,?,15.8µM,/
CCCCn1c(SCC(=O)Nc2ccc(OCC)cc2)nc2ccsc2c1=O,/,/,/,/,.,/
CCC(C)NC(=O)c1cn(-c2cccc(C)n2)cn1 (stereo not given),53.4,.,.,?,.,19.9
O=C(NCc1ccc2c(c1)OCO2)c1cccc2c1C(=O)N(C1CCCCC1)C2,.,.,.,.,.,.
CCOC(=O)C1=C(C)NC(SCC(N)=O)=C(C#N)C1c1cccs1 (stereo not given),.,?,.,.,.,.
COCCn1c(SCC(=O)Nc2ccccc2OC)nc2c([nH]c3ccccc32)c1=O,.,?,9.3µM,/,/,.
CC(C)OC(=O)/C(=C\c1ccccc1)NC(=O)c1ccccc1,.,.,.,/,/,.
c1ccc(NCCCNc2ccccc2)cc1,.,.,.,.,.,11.4
CCCCCCCCCCOc1cc2c(=O)c(C(=O)OCC)c[nH]c2cc1OCC,/,0.0015µM,.,/,/,/
CC(=O)c1ccc(NC(=O)CCOc2cc(C)ccc2C)cc1,115,.,.,.,.,41
N=c1n(CC(=O)c2ccc([N+](=O)[O-])cc2)c2ccccc2n1Cc1ccc(Cl)cc1,.,?,?,/,/,.
CS(=O)(=O)c1ccc(Cl)c(S(=O)(=O)NCc2ccccc2)c1,.,.,/,.,.,.
CC(C)OC(=O)CSc1nc2cc3c(cc2cc1C#N)OCO3,.,.,.,?,?,.
Cn1cc(-c2ccc(Cl)cc2)cc(C#N)c1=O,.,.,.,.,.,.
Cc1ccsc1/C=C/c1ccc2cccc(O)c2n1,72,/,.,?,?,66
Nc1c(-c2ccccn2)cnn1-c1nc(-c2ccc(F)cc2)cs1,.,.,.,/,/,44
SMILES,Shiga inhibitor,Pf growth 48h,Pf growth 96h,MARV entry inh,Lassa entry inh,CHX counter
Cn1c(-c2ccc3c(c2)OCO3)cnc1NC(=O)CCC(=O)NCCc1ccccc1,65,.,/,.,.,18
NS(=O)(=O)c1ccc(NC(=S)NC(=O)c2ccc3c(c2)OCO3)cc1,.,.,.,?,.,.
CC(=O)Nc1cccc(C(=O)OCC(=O)NC(C)c2ccc(F)cc2)c1 (stereo not given),.,?,.,?,.,.
Clc1ccc(-c2csc(-c3ccno3)n2)cc1,.,.,.,.,.,23
CCN1CCC(Nc2ccnc3cc(Cl)ccc23)CC1,.,0.033µM,0.0041µM,13µM,.,.
CNC(=S)Nc1cccc(C(C)=O)c1,.,.,.,/,/,.
COc1cccc(OC(=O)CSc2nnc(-c3ccc4c(c3)OCO4)o2)c1,/,/,/,?,.,/
O=C(CCN1C(=O)/C(=C/c2cccs2)SC1=S)Nc1cccc(C(=O)O)c1,.,.,.,.,.,.
CC(C)c1nc2oc3c(=O)[nH]cnc3c2c2c1CCC2,.,/,.,?,.,.
CC(=O)c1cccc(NC(=O)CN2C(=O)c3ccccc3Sc3ncccc32)c1,/,/,/,/,.,/

# Screens (PubChem)
